For eight compounds, growth results are on record in PubChem BioAssay (NCI).

The panel holds about 83,000 compounds, 20% with a hit somewhere; the sample as a whole holds those more often.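 Values shown are percent growth following 48 h exposure of cells in 96-well plates to a single concentration of compound; below 10 was considered active.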 Values without a mark were called inactive. The source made the active and inactive calls.

Test systems include NCI-H226 lung; NCI-H322M lung; HOP-62 NSCLC; NCI-H460 lung; HOP-92 NSCLC; NCI-H522 lung; A549/ATCC NSCLC; 786-0 renal; DU-145 prostate; K-562 leukemia; MALME-3M melanoma; MDA-MB-231 breast; RXF 393 renal; SF-268 CNS; SF-295 CNS; SF-539 CNS; UACC-257 melanoma; M14 melanoma; HCT-15 colon; COLO 205 colon.
What all share (assay): NCI-60 one-dose screen, 48 h (100 = growth as untreated, 0 = no growth, -100 = all killed)
What all share (settings): 10 µM unless noted

In the case of `C/C(=N\NC(N)=O)c1c(O)sc(=O)[nH]c1=O`, the growth is 101% in the assay with NCI-H226 lung; 97.3% in the assay on NCI-H322M lung; 96.6% in the assay with HOP-62 NSCLC; 106% with NCI-H460 lung; 104% with HOP-92 NSCLC; 98.7% in the assay on NCI-H522 lung. Also, the growth with A549/ATCC NSCLC is 98.4%; in the assay with 786-0 renal, 104%; with DU-145 prostate, 110%; in the assay with K-562 leukemia it was 105%; with MALME-3M melanoma it was 97.5%; in the assay with MDA-MB-231 breast, 102%. For the same compound, the growth was 107% in the assay with RXF 393 renal; 104% with SF-268 CNS; 96.3% in the assay on SF-295 CNS; 94.6% with SF-539 CNS; 96.5% in the assay with UACC-257 melanoma; 98.8% with M14 melanoma. In the assay on HCT-15 colon, the growth was 97.1%.
On to `Cc1ccc2ccc3ccc(C)nc3c2n1.Cc1ccc2ccc3ccc(C)nc3c2n1.Oc1c(Cl)cc(Cl)c2ccc(CN3CCCCC3)nc12.[Ru]`, for which the growth in the assay on NCI-H226 lung is -69% (active); in the assay with NCI-H322M lung, -83.4% (active); in the assay with HOP-62 NSCLC it was -57.2% (active); with NCI-H460 lung, -15.2% (active); in the assay with HOP-92 NSCLC, -86.5% (active); in the assay with NCI-H522 lung it was -68.8% (active). The growth was -42.7% (active) in the assay on A549/ATCC NSCLC; -87.7% (active) in the assay with 786-0 renal; -74.2% (active) in the assay on COLO 205 colon; -93.3% (active) with DU-145 prostate; -85.1% (active) in the assay on MALME-3M melanoma; -84% (active) in the assay with MDA-MB-231 breast. Also, the growth in the assay with RXF 393 renal was -84.1% (active); with SF-268 CNS, -54.8% (active); with SF-295 CNS, -84.2% (active); with SF-539 CNS, -88.2% (active); with UACC-257 melanoma, -69.4% (active); with M14 melanoma it was -94.1% (active). Further, the growth in the assay on HCT-15 colon was -81.3% (active).
Take `OC1CCN(CCCOc2c3ccc(Cl)cc3nc3c2oc2ccc(Cl)cc23)CC1`: the growth with NCI-H226 lung was 2.57% (active); in the assay with NCI-H322M lung, 15%; in the assay with HOP-62 NSCLC, 41%; with NCI-H460 lung it was -75.2% (active); in the assay on HOP-92 NSCLC, 9.66% (active); with NCI-H522 lung it was 9.65% (active). Further, the growth in the assay on A549/ATCC NSCLC is -52.9% (active); in the assay on 786-0 renal, -99% (active); in the assay on COLO 205 colon, -11.1% (active); in the assay on DU-145 prostate, -97.5% (active); in the assay on K-562 leukemia, -51.7% (active); with MALME-3M melanoma it was -66.6% (active). Also, the growth with MDA-MB-231 breast is 24.5%; in the assay with RXF 393 renal it was -80.4% (active); with SF-268 CNS, 27.4%; in the assay on SF-295 CNS, 17.8%; in the assay with SF-539 CNS it was -74.1% (active); in the assay on UACC-257 melanoma, -13.4% (active). The growth is -93.8% (active) in the assay on M14 melanoma and -83% (active) in the assay with HCT-15 colon.
In the case of `CCOC(=O)c1c(Nc2ccccc2)nn2c(-c3ccco3)c(C#N)cnc12`, the growth with NCI-H226 lung is 76.9%; in the assay on NCI-H322M lung, 96.8%; in the assay on HOP-62 NSCLC it was 95.6%; in the assay with NCI-H460 lung it was 93.1%; with HOP-92 NSCLC, 68%; with NCI-H522 lung, 82.6%. The growth with A549/ATCC NSCLC was 95.2%; in the assay with 786-0 renal, 67.2%; with COLO 205 colon, 98.6%; with DU-145 prostate, 87.9%; in the assay on MALME-3M melanoma, 94.9%; in the assay with MDA-MB-231 breast, 80%. Also, the growth is 82.1% in the assay on RXF 393 renal; 80.5% in the assay with SF-268 CNS; 76.7% in the assay on SF-295 CNS; 42% in the assay with SF-539 CNS; 112% in the assay with UACC-257 melanoma; 107% in the assay on M14 melanoma. Further, the growth with HCT-15 colon was 91.5%.
`c1ccc(CNc2ncnc3ccc(-c4cnc5[nH]ncc5c4)cc23)cc1`: the growth with NCI-H226 lung is 55.7%; with NCI-H322M lung, 59.3%; in the assay on HOP-62 NSCLC, 60.7%; in the assay with NCI-H460 lung, 65.7%; in the assay on HOP-92 NSCLC, 57.9%; in the assay with NCI-H522 lung, 60.9%. Moreover, the growth in the assay with A549/ATCC NSCLC was 37.5%; in the assay with 786-0 renal it was 61.8%; in the assay with COLO 205 colon, 94%; in the assay with DU-145 prostate, 49.6%; in the assay with MALME-3M melanoma, 103%; in the assay with MDA-MB-231 breast it was 63.7%. Besides, the growth in the assay on RXF 393 renal is 33.8%; in the assay with SF-268 CNS, 58.2%; in the assay with SF-295 CNS, 74.1%; in the assay on SF-539 CNS, 69.9%; in the assay on UACC-257 melanoma it was 95.4%; with M14 melanoma, 94.8%. In addition, the growth with HCT-15 colon was 77%.
As to `CCOC(=O)c1c(Nc2ccccc2)nn2c(N)c(C#N)c(-c3ccccc3)nc12`, the growth in the assay on NCI-H226 lung was 83.3%; with NCI-H322M lung, 94.8%; in the assay on HOP-62 NSCLC, 97.7%; with NCI-H460 lung it was 93.2%; in the assay on HOP-92 NSCLC, 81.8%; in the assay with NCI-H522 lung, 89.7%. The growth in the assay on A549/ATCC NSCLC was 97%; with 786-0 renal it was 79.5%; in the assay on DU-145 prostate it was 81.1%; with K-562 leukemia, 48.5%; with MALME-3M melanoma, 96%; with MDA-MB-231 breast, 63.9%. In addition, the growth in the assay with RXF 393 renal was 68.3%; with SF-268 CNS it was 87.4%; in the assay with SF-295 CNS it was 81.3%; in the assay with SF-539 CNS it was 82.2%; in the assay on UACC-257 melanoma it was 111%; with M14 melanoma, 89%. Also, the growth in the assay with HCT-15 colon is 52.4%.
For `N#Cc1ccc(/C=N/NC(=O)c2[nH]c3ccc(Br)cc3c2-c2ccccc2)s1`, the growth in the assay with NCI-H226 lung is 46.9%; in the assay with NCI-H322M lung, 45.9%; in the assay on HOP-62 NSCLC, 26.9%; in the assay with NCI-H460 lung it was 3.12% (active); in the assay on HOP-92 NSCLC, 33.9%; with NCI-H522 lung, -22.7% (active). Further, the growth in the assay on A549/ATCC NSCLC was 22.4%; in the assay with 786-0 renal it was 10.2%; with DU-145 prostate, 19.3%; in the assay with K-562 leukemia it was 8.83% (active); in the assay with MALME-3M melanoma, 50.1%; in the assay on MDA-MB-231 breast it was 22.1%. The growth is 56% with RXF 393 renal; 30% in the assay on SF-268 CNS; 11.7% with SF-295 CNS; 2.47% (active) in the assay on SF-539 CNS; 40.9% with UACC-257 melanoma; 9% (active) in the assay on M14 melanoma. The growth in the assay with HCT-15 colon was 8.95% (active).
Regarding `COc1ccc(/C=C/C(=O)c2ccc(NC(=O)CSc3nnc(-c4ccc5nc(-c6ccc(Cl)cc6)[nH]c5c4)o3)cc2)cc1`, the growth in the assay on NCI-H226 lung is 87.6%; in the assay with NCI-H322M lung, 103%; in the assay with HOP-62 NSCLC, 103%; in the assay with NCI-H460 lung, 102%; with HOP-92 NSCLC it was 102%; with NCI-H522 lung it was 79.1%. The growth in the assay on A549/ATCC NSCLC is 105%; in the assay with 786-0 renal, 99.6%; in the assay on COLO 205 colon, 118%; with DU-145 prostate, 108%; in the assay with K-562 leukemia, 87.3%; in the assay with MALME-3M melanoma, 93.5%. Moreover, the growth with MDA-MB-231 breast was 98.4%; with RXF 393 renal, 107%; with SF-268 CNS it was 114%; in the assay with SF-295 CNS it was 100%; in the assay on SF-539 CNS it was 94.3%; in the assay with UACC-257 melanoma it was 110%. Besides, the growth with M14 melanoma was 106%; in the assay on HCT-15 colon it was 94.9%.
